The supplement of paper PMC11060735
“And” between values parts separate entries of the source, which are not always exact repeats. Equal values may be shown once. ± gives the standard deviation of the averaged measurements. Whole data set: some 1,800 compounds, median “GFP- (p16Ink4a-) cell count relative to negative-control wells” near 0.99, cut for the lowest 2% near 0.5. For the sample, the lowest values were picked, then their nearest neighbours and some compounds at random.

Tested on: mouse p16Ink4a+/- lung fibroblasts (INKBRITE, bleomycin-injured)
Assay: GFP- (p16Ink4a-) cell count relative to negative-control wells (fold of vehicle); higher = more p16Ink4a- cells surviving
Settings: 1 µM; 3 days

| Compound | GFP- |
| --- | --- |
| CC(=O)/N=c1/sc(S(N)(=O)=O)nn1C [Methazolamide] | 1.16 |
| Cc1cnc(Nc2ccc(N3CCN(C)CC3)cc2)nc1Nc1cccc(S(=O)(=O)NC(C)(C)C)c1 | 0.779 ± 0.037 |
| O=C1CCC[C@@H]2[C@H]3CCC[N+]4([O-])CCC[C@@H](CN12)[C@@H]34 (stereo partly drawn) [Oxymatrine] | 1.08 |
| Cc1ccc(S(=O)(=O)c2ccc([N+](=O)[O-])o2)cc1 | 0.415 |
| CNC(=O)[C@H](Cc1ccccc1)NC(=O)[C@H](CC(C)C)[C@H](CSc1cccs1)C(=O)NO [Batimastat] | 1.08 |
| CCOc1ccc2ccccc2c1C(=O)N[C@@H]1C(=O)N2[C@@H]1SC(C)(C)[C@@H]2C(=O)O [Nafcillin Sodium] | 0.94 |
| CC(=O)O[C@H]1C(=O)[C@@]2(C)C([C@H](OC(=O)c3ccccc3)[C@]3(O)C[C@H](OC(=O)[C@H](O)[C@@H](NC(=O)c4ccccc4)c4ccccc4)C(C)=C1C3(C)C)[C@]1(OC(C)=O)CO[C@@H]1C[C@@H]2O (some centres undefined) [Taxol, Paclitaxel] | 0.505 |
| CN1CC[C@@H](c2c(O)cc(O)c3c(=O)cc(-c4ccccc4Cl)oc23)[C@@H]1CO | 0.807 |
| Nc1ccc(-c2ccc3ncc4ccc(=O)n(-c5cccc(C(F)(F)F)c5)c4c3c2)cn1 [Torin 2] | 0.456 |
| NS(=O)(=O)c1ccc(NC(=O)Nc2ccc(F)cc2)cc1 | 1.06 |
| O=C(Nc1ccccc1-c1cn2c(CN3CCNCC3)csc2n1)c1cnc2ccccc2n1 | 0.752 and 0.432 |
| Cn1cc(-c2ccc3nnc(Sc4ccc5ncccc5c4)n3n2)cn1 | 0.95 |
| NC(=O)N/N=C/c1ccc([N+](=O)[O-])o1 [Nitrofural] | 0.939 |
| COc1cc2nc(N3CCN(C(=O)C4CCCO4)CC3)nc(N)c2cc1OC (centres undefined) [Terazosin] | 0.942 |
| CCO/C(O)=C1\C(C)=NC(C)=C(C(=O)OC)C1c1cccc([N+](=O)[O-])c1 (centres undefined) [Nitrendipine] | 1.18 |
| C[C@@H]1O[C@@H](O[C@H]2[C@H](Oc3cc(O)c4c(c3)O[C@H](c3ccc(O)cc3)CC4=O)O[C@H](CO)[C@@H](O)[C@@H]2O)[C@H](O)[C@H](O)[C@H]1O [Naringin] | 1.1 |
| O=c1cc(N2CCOCC2)oc2c1ccc1ccccc12 | 1.03 |
| CC(C)N(CCCNC(=O)Nc1ccc(C(C)(C)C)cc1)C[C@H]1O[C@@H](n2cc(Br)c3c(N)ncnc32)[C@H](O)[C@@H]1O | 1.01 ± 0.042 |
| CC(=O)O[C@]1(C(C)=O)CC[C@H]2[C@@H]3C=C(Cl)C4=CC(=O)[C@@H]5C[C@@H]5[C@]4(C)[C@H]3CC[C@@]21C [Cyproterone Acetate] | 1.14 |
